Among all 190,000 compounds or so, about 1,300 (0.68%) were called active. The sample holds actives, similar compounds and a random draw of the others, so the mix is not that of the screen. Unmarked numbers belong to inactive results. Rule as the data show it: active = inhibition above about 50%; inactive = the rest.

Chain of Mannose-6-phosphate isomerase (Homo sapiens) (P34949 whole entry, looked up): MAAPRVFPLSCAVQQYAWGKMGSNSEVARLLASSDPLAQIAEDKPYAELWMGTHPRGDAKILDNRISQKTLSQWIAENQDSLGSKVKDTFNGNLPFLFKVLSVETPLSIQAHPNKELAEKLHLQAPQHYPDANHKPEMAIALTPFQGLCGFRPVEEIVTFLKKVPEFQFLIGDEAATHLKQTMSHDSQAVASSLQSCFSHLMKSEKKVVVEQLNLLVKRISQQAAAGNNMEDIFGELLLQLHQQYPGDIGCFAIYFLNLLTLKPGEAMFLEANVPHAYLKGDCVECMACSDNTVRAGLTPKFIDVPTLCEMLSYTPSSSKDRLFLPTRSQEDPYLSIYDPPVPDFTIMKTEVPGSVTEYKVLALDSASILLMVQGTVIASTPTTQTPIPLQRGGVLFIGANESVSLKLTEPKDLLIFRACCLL

The assay addresses Mannose-6-phosphate isomerase (Homo sapiens) (UniProt P34949). In words: MPI inhibition at elevated mannose 6-phosphate – biochemical, fluorescence intensity, high mannose 6-phosphate, primary screen (AID 1220). The following applies: recombinant PMI enzyme, coupled fluorescence intensity; at 20 µM; active compounds read high.
On to `COc1ccccc1N1CSC2=C(C#N)C(c3ccc(SC)cc3)CC(=O)N2C1` (stereo not drawn), for which the inhibition is 7.1%.
For the compound `O=C1S/C(=C\c2ccc(N3CCOCC3)o2)C(=O)N1Cc1ccc(F)cc1`, the inhibition was 57.3% (active).
The figure for `Cc1ccc(N2C(=O)C(O)(C(F)(F)F)C3=C2CC(C)(C)CC3=O)cc1C` (stereo not drawn) is -10%; for `CCc1ccc(S(=O)(=O)/N=C2/C=C(Sc3ncn[nH]3)C(=O)c3ccccc32)cc1` it is 90.6% (active); for `CN1C(=O)CC(N2CCC(C(N)=O)CC2)C1=O` (stereo not drawn) it is -4%.
With `CC1(C)Oc2ccc(C(=O)N3CCOCC3)cc2N(CC(=O)Nc2ccccc2)C1=O`, the inhibition is 6.6%.
The figure for `CCCCn1c(NS(=O)(=O)c2ccccc2)c(S(=O)(=O)c2ccc(C)cc2)c2nc3ccccc3nc21` is 57.6% (active); for `O=C(N/N=C/C=C\c1ccccc1[N+](=O)[O-])c1ccccn1` it is 13.1%.
The figure for `C=CCn1c(SCC(=O)Nc2ccccc2)nnc1-c1cccc(S(=O)(=O)N2CCOCC2)c1` is 3.2%.
Take `CC(C)OP(=O)(c1ccccc1)c1ccccc1`: the inhibition is -8.8%.
The figure for `CC1SC(c2ccc(Cl)cc2)NC1=O` (stereo not drawn) is 7.4%; for `O=C(COC(=O)Cc1ccccc1[N+](=O)[O-])NC1CCCC1` it is 55.4% (active); for `CCn1c(C)nc2cc(C(=O)N/N=C/c3cccc(OC)c3O)ccc21` it is -8.6%.
`CC(C)(C)C1=CC(=Nc2ccccc2N)C=C(C(C)(C)C)C1=O`: the inhibition was -7.5%.
The figure for `Cc1c(C(=O)Oc2cccc3cccnc23)oc2ccccc12` is 50% (active).
`O=C(CCc1ccc(S(=O)(=O)N2CCOCC2)cc1)N/N=C/c1ccc(F)cc1F`: the inhibition is 10.5%.
As for `COc1ccc(N=Cc2c(O)[nH]c3ccccc23)cc1`, the inhibition is 1.9%.
The figure for `Cc1cc(N2CCN(C)CC2)nc2ccc(NC(=S)N3CCN(c4ccc(Cl)cc4)CC3)cc12` is 41.7%.
The figure for `O=C(Nc1ccc(S(=O)(=O)NCc2ccccc2)cc1)Nc1ccc2c(c1)OCO2` is 8.6%; for `CC(C)CN(C(=O)CSc1nnc(-c2ccco2)o1)c1c(N)n(Cc2ccccc2)c(=O)[nH]c1=O` it is -2.6%; for `Cc1nnc(Sc2cc(NCCO)c([N+](=O)[O-])c3nonc23)s1` it is 16.6%.
The figure for `CCN1C(=O)/C(=C\N2CCCCCC2)SC1=S` is 7%; for `O=C(NNC(=S)Nc1ccccc1)c1ccc2ncccc2c1` it is -9.6%.
Regarding `CCCCCCn1c(=O)[nH]c2nc3cc(N)ccc3nc2c1=O`, the inhibition is 24%.
With `O=C(Nc1ccc(NC(=O)c2cccs2)cc1)c1cccnc1`, the inhibition is -2.7%.
The figure for `COc1ccc(NCc2cc3cc(OC)ccc3[nH]c2=O)cc1` is 30.7%; for `COc1cc(/C=C(\C#N)c2nc3ccccc3[nH]2)c([N+](=O)[O-])cc1OCc1ccccc1` it is 66.5% (active); for `Cc1c(Cl)cccc1NC(=O)Cn1cc(C(F)(F)F)cc(Cl)c1=O` it is -5.8%.
The figure for `CN(C)C(=O)C1(c2ccccc2)CCN(S(=O)(=O)c2ccccc2)CC1` is 14.9%; for `CCc1ccc(NC(=O)NCCN2CCc3ccccc3C2)cc1` it is -6.5%.
The figure for `CCCCN1C(=O)/C(=C/C=C2\Oc3ccccc3N2CC)SC1=S` is 19.9%; for `Cc1ccc2c(c1)N(CC(=O)N1CCN(c3nc4ccccc4s3)CC1)C(=O)C(C)O2` (stereo not drawn) it is 0.6%.
With `COc1ccc(/C=N/NC(=O)c2ccncc2)cc1[N+](=O)[O-]`, the inhibition was -13.2%.
The figure for `C[C@]12CC[C@@H]3c4cc(O)c(O)cc4CC[C@H]3[C@@H]1CC[C@@H]2O` is 27.9%; for `O=C(CNCc1ccccn1)Nc1cc(S(=O)(=O)N2CCCCC2)ccc1Cl` it is 55.4% (active); for `Cc1cccc(C=Nc2ccc3c(c2)oc2ccccc23)c1O` it is 30.1%.
The figure for `COC(=O)C1=C(C)NC(=O)/C1=C\c1cc(C)n(-c2ccccc2F)c1C` is -51.3%.
The figure for `CCN=c1scc(-c2ccco2)n1/N=C/c1ccc(O)cc1` is -22.4%; for `COc1ccc(CN2CCN(C(=O)c3cc(OC)c(OC)c(OC)c3)CC2)cc1OC` it is -8.2%.
As to `CCOC(=O)C1(C)C=C(Nc2ccc(O)cc2)C(=O)N1c1ccc(O)cc1` (stereo not drawn), the inhibition is 58.5% (active).
The figure for `O=C1S/C(=C/c2ccc(N3CCOCC3)o2)C(=O)N1Cc1ccc(F)cc1` is 45.3%; for `COc1cc(/C=C2/C(C)=C(C#N)c3nc(N)c(C#N)c(C)c32)ccc1OCC(=O)O` it is 50.9% (active); for `Cc1ccsc1/C=C/c1ccc2cccc(O)c2n1` it is -8.2%.
As to `O=c1[nH]c2cc([N+](=O)[O-])c(NCCO)c([N+](=O)[O-])c2[nH]1`, the inhibition was 3.7%.
With `COC(=O)c1ccc(S(=O)(=O)N2CCCCC2)o1`, the inhibition is 9%.
The figure for `CC[n+]1ccc(C)c2cc(P(=O)(c3ccccc3)c3ccccc3)ccc21` is 18.4%; for `COc1ccc(N=Cc2cc3c(cc2O)OC(N)=C(C#N)C3c2ccccc2)cc1` (stereo not drawn) it is 50.4% (active).
The figure for `C#CCNC(=O)C1=C[C@H](c2csc3ccccc23)C[C@H](OCCCCO)O1` is 30.3%.
The figure for `O=C(c1noc2c1CCCC2)N1CCN(c2ccccc2)CC1` is 3.6%; for `Oc1ccc(NCc2cccc(OCc3ccccc3)c2)cc1` it is 58.9% (active); for `COc1ccccc1-n1cnnc1SCC(=O)N1CCN(S(=O)(=O)c2ccccc2)CC1` it is 4.9%.
Turning to `COc1ccc(N=Cc2sc3ccccc3c2Cl)cc1`, the inhibition was 1.8%.
The figure for `CCOc1cc(NC(=S)NCCCOC)c(OCC)cc1NC(=O)c1ccco1` is 50.7% (active); for `O=C(O)C/C=C(\NC(=O)OCc1ccccc1)C(=O)OCc1ccccc1` it is -163%.
In the case of `O=C(CSc1nnc(-c2ccc(Cl)s2)o1)N1CCOCC1`, the inhibition is 30.1%.
The figure for `O=C1CCCC(O)=C1C1C2=C(CCCC2=O)Oc2ccccc21` (stereo not drawn) is 6.5%.
The figure for `O=C(Nc1ccc(N2CCOCC2)c2nonc12)C1CCCC1` is 44.8%; for `Cc1ccc(NC(=O)CSc2nnc(C(F)(F)F)n2C)cc1[N+](=O)[O-]` it is 2.1%; for `Cc1cccc[n+]1C1C(c2ccc([N+](=O)[O-])cc2)C(C#N)=C(C(=C=[N-])C#N)NC1(O)C1CC1` (stereo not drawn) it is 15.2%.
The figure for `Cc1[nH]c2ccccc2c1CCNC(=O)c1ccc2c(c1[N+](=O)[O-])C(=O)c1ccccc1C2=O` is 53.9% (active); for `CCCCNC(=O)c1onc(CSc2ccccc2F)c1C(=O)O` it is -0.1%.
With `CCN=c1scc(-c2ccco2)n1/N=C/c1ccc(OC)c(O)c1`, the inhibition is -17.3%.
The figure for `COc1ccccc1NC(=S)NCc1ccco1` is -7.4%; for `CCn1c(SCC(=O)N/N=C/C=C/c2ccco2)nnc1-c1ccc(OC)cc1` it is 52.6% (active).
As for `CC(=O)Nc1ccc(C(=O)n2nc(C)cc2C)cc1`, the inhibition was -3.3%.
The figure for `CCOc1cc(C(N)=O)cc(Cl)c1OCC` is 1.7%; for `Oc1ccc(Cl)cc1C=Nc1ccc(Br)cc1` it is 8.3%; for `Cc1cccc(OC(=O)CCN2C(=O)C3C4C=CC(C5CC45)C3C2=O)c1C` (stereo not drawn) it is -6.4%.
The figure for `COc1ccc(NC(=O)C2CCN(C(=O)NCc3ccccc3)CC2)cc1` is 13%; for `CCOC(=O)c1cc2c(ccn2C)n1CC(=O)N1CCCC(C)C1` (stereo not drawn) it is 7.2%.
The figure for `COc1ccc(NC(=S)Nc2ncccc2C)c(OC)c1` is 10.1%; for `COc1ccc(C(=O)CCNc2ccc(C)c(Cl)c2)cc1` it is 0.5%; for `CC(C)COCc1ccc(O)c2ncccc12` it is 14.9%.
Consider `CCC(Sc1nc(C)cc(C)n1)C(=O)Nc1cc(C)on1` (stereo not drawn), for which the inhibition was -8.4%.
`CC1=CC(=NOC(=O)c2cccc([N+](=O)[O-])c2)C=C(C)C1=O`: the inhibition is 19.6%.
The figure for `COc1ccc(/C=N/NC(=O)Cn2c(Cc3ccc(OC)c(OC)c3)nc3ccccc32)cc1OC` is 5.5%.
Turning to `Cc1nc2ccccn2c1C(=O)NN=C1CCCC1`, the inhibition was -5%.
For the compound `CC1(c2ccccc2Cl)NC(=O)N(CC(=O)NCc2ccco2)C1=O` (stereo not drawn), the inhibition was -3%.
The figure for `O=C(c1cc(F)c(F)cc1Cl)N1CCN(c2ccc([N+](=O)[O-])c3ncccc23)CC1` is 46.1%; for `Nc1cc(N)c(OCC(F)(F)F)cc1OCC(F)(F)F` it is 55.8% (active); for `O=C(CSC1=NCCS1)Nc1cccc2ccccc12` it is 2.9%.
The figure for `O=C(NCC(F)(F)F)Nc1ccccn1` is -4.8%.
As to `CN1CCN(Cc2cc(Cl)c3cccnc3c2OC(=O)c2cccs2)CC1`, the inhibition is 50.4% (active).
Regarding `O=C(CCCN1C(=O)c2cccc3cccc(c23)C1=O)N1CCN(c2ncccn2)CC1`, the inhibition is 10.1%.
The figure for `O=C(CCN1CCCCC1)c1ccc2c(c1)OCCO2` is 43%; for `Cc1ccc2c(c1)NC(=O)C(CC(=O)NCCCN1CCN(c3cc(C)ccc3C)CC1)O2` (stereo not drawn) it is 9.9%.
On to `CNc1nc2ccccc2n1N`, for which the inhibition was -3.8%.
For `O=C(/C=C/c1ccco1)c1ccc(O)cc1`, the inhibition was 11.9%.
The figure for `C=CCOc1cccc(/C=C2\C(=O)N(Cc3ccc(C)cc3)C(C)=C2C(=O)OC)c1` is 10.8%; for `CCCn1c(SCC(=O)NCc2ccc(OC)cc2)n[nH]c1=O` it is 11.2%.
The figure for `CCOC(=O)c1ccccc1NC1OC(=O)c2ccccc21` (stereo not drawn) is 6.8%; for `CN(CP(=O)(O)CCc1ccccc1)S(C)(=O)=O` it is 3.2%; for `Cc1cccc(N2CCN(C(=S)Nc3ccc4nc(N5CCN(C)CC5)cc(C)c4c3)CC2C)c1` (stereo not drawn) it is 17.5%.
The figure for `CCOc1cc(N2CCOCC2)c(OCC)cc1NC(=O)Cc1ccccc1OC` is 51.7% (active); for `COc1ccccc1NC(=O)C/C(N)=N/O` it is -9.6%; for `COc1cc(CN2CCC(C(=O)NC3CCCC3)CC2)cc(Br)c1O` it is 14.6%.
For `COc1ccc(NC(=O)c2cc(S(=O)(=O)N3CCCCC3)ccc2N2CCCCC2)cn1`, the inhibition is 55.3% (active).
With `CC(C)=C1C2C=CC1C(C(=O)Nc1cccc(C)c1)C2C(=O)O` (stereo not drawn), the inhibition was 0.3%.
The figure for `CCOC(=O)C1(Cc2ccccc2C)CCCN(Cc2ccc(NC(C)=O)cc2)C1` (stereo not drawn) is -4.1%; for `CCC(C)(C(=O)NC1CCCC1)N(Cc1cccs1)C(=O)c1ccccn1` (stereo not drawn) it is 59.3% (active).
With `CN(C)S(=O)(=O)c1ccc(C(=O)Nc2cc(=O)n(C)c(=O)n2C)cc1`, the inhibition is 3.9%.
The figure for `O=C1NC(=Nc2ccccc2)c2ccc([N+](=O)[O-])cc21` is -7.3%; for `Nc1c(C(=O)NCc2ccco2)c2nc3ccccc3nc2n1CCc1ccccc1` it is 34.8%.

For orientation: inhibition means the change of the read-out against control, counted positive when it falls.

The record behind these values is PubChem BioAssay AID1220 (Sanford-Burnham Center for Chemical Genomics, 2008).
